# PubChem BioAssay (NCI)
# Compounds without any hit were thinned out: in the full panel of roughly 83,000, 20% have a hit.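 Each cell line was grown in a 96-well plate and treated with one concentration of compound for 48 hours. Values below 10 were considered active.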 Values without a mark were called inactive. Active and inactive are the calls of the source.
# What was measured:
# Experiment in all cases: NCI-60 one-dose screen, 48 h (100 = growth as untreated, 0 = no growth, -100 = all killed)
# Conditions in all cases: 10 µM unless noted
# DU-145 prostate = tested on: DU-145 prostate
# K-562 leukemia = tested on: K-562 leukemia
# MALME-3M melanoma = tested on: MALME-3M melanoma
# MDA-MB-231 breast = tested on: MDA-MB-231 breast
# RXF 393 renal = tested on: RXF 393 renal
# SF-268 CNS = tested on: SF-268 CNS
# SF-295 CNS = tested on: SF-295 CNS
# SF-539 CNS = tested on: SF-539 CNS
# UACC-257 melanoma = tested on: UACC-257 melanoma
# M14 melanoma = tested on: M14 melanoma
# HCT-15 colon = tested on: HCT-15 colon
# HT29 colon = tested on: HT29 colon
# SNB-75 CNS = tested on: SNB-75 CNS
# SNB-19 CNS = tested on: SNB-19 CNS
# U251 CNS = tested on: U251 CNS
# PC-3 prostate = tested on: PC-3 prostate
# SK-MEL-5 melanoma = tested on: SK-MEL-5 melanoma
# UACC-62 melanoma = tested on: UACC-62 melanoma
# LOX IMVI melanoma = tested on: LOX IMVI melanoma
# SK-MEL-28 melanoma = tested on: SK-MEL-28 melanoma
SMILES,growth (DU-145 prostate),growth (K-562 leukemia),growth (MALME-3M melanoma),growth (MDA-MB-231 breast),growth (RXF 393 renal),growth (SF-268 CNS),growth (SF-295 CNS),growth (SF-539 CNS),growth (UACC-257 melanoma),growth (M14 melanoma),growth (HCT-15 colon),growth (HT29 colon),growth (SNB-75 CNS),growth (SNB-19 CNS),growth (U251 CNS),growth (PC-3 prostate),growth (SK-MEL-5 melanoma),growth (UACC-62 melanoma),growth (LOX IMVI melanoma),growth (SK-MEL-28 melanoma)
Cc1ccc(C(=O)Nc2ccc(CN3CCN(C)CC3)c(C(F)(F)F)c2)cc1C#Cc1cnc(N)c2ccc(C#N)cc12,43.1%,-25.5% (active),-51.9% (active),11.2%,30.4%,45%,61.8%,51.8%,45.6%,8.81% (active),23.2%,10.5%,51.5%,63.3%,48.9%,51.7%,13.5%,25.4%,21%,12.9%
Cc1c(Cc2ccccc2)c(=O)oc2c(C)c(OCc3n[nH]c(=S)o3)ccc12,19.4%,71.6%,48.7%,80.7%,98.8%,75.9%,77%,92.1%,88%,99.3%,75.7%,86.8%,71.4%,85.8%,64.4%,11.2%,83.8%,90.4%,64.5%,110%
CCCCCCCCCc1cc[n+](CC(=O)c2ccc([N+](=O)[O-])cc2)cc1,23.7%,-4.43% (active),-34.9% (active),-76.7% (active),32.5%,29.6%,9.4% (active),-87.5% (active),0.0548% (active),-67.3% (active),-18.2% (active),-52.1% (active),23.9%,13.8%,8.48% (active),-0.775% (active),-77.8% (active),-6.32% (active),-77.2% (active),12.3%
Cc1ccc(S(=O)(=O)Nc2cccc(Cn3c(=O)[nH]c4ccc(Oc5ncccn5)cc4c3=O)c2)cc1,95.6%,26.6%,59.8%,77.4%,80.5%,82.3%,74.4%,71.7%,73.3%,59.1%,91%,65.1%,78.9%,57.4%,79.1%,52%,53.8%,34.7%,64.5%,66.7%
CC(C)(C)c1ccc(OCCOC(=O)CBr)cc1,109%,82.8%,107%,88%,78.5%,96.3%,116%,100%,106%,95.8%,97.9%,104%,84.6%,104%,103%,110%,97%,93.6%,97.8%,107%
Cc1ccc(CC(=O)O)c(C)c1,107%,104%,110%,105%,121%,96.3%,97.1%,106%,91.7%,102%,103%,97.2%,92.1%,102%,99.3%,98.3%,106%,98.8%,98%,113%
COC(=O)c1ccc(C(=Nc2ccc(N(C)C(=O)CN3CCN(C)CC3)cc2)c2c(O)[nH]c3ccc(C(=O)OC)cc23)cc1,38.2%,7.19% (active),-14.7% (active),49.2%,17.7%,32.8%,44.4%,23.3%,67.7%,28.7%,27%,29.7%,24.6%,55.3%,29%,28.8%,36.4%,42.7%,38.5%,50.4%
[2H]c1nc(=Nc2cc(NC(=O)C=C)c(N(C)CCN(C)C)cc2OC)[nH]c(-c2cn(C([2H])([2H])[2H])c3ccccc23)c1[2H],45%,-18.3% (active),8.26% (active),54%,44.1%,51.2%,85.4%,40.5%,-2.01% (active),-52.7% (active),1.13% (active),-3.69% (active),66.9%,55.8%,40.9%,50.2%,63.5%,-10.7% (active),39.2%,37.5%
N#Cc1ccc(OCc2nc(N)nc(N)c2-c2ccc(Cl)c(Cl)c2)cc1,34.3%,12.6%,49.5%,50.7%,46%,33.6%,3.74% (active),22.7%,22.8%,27.6%,20.9%,10.8%,65.6%,38.2%,20.5%,18.9%,23.4%,12.2%,11.1%,54.4%
CC(C)(C)OC(=O)N1C/C(=C\c2ccccc2)C(=O)/C(=C/c2ccccc2)C1,112%,74.8%,113%,79.9%,102%,81.4%,99.5%,104%,91.4%,98.3%,96.5%,94.1%,74.9%,91.2%,90.5%,81%,108%,84%,95.1%,107%
O=C(/C=C\c1ccc(NCc2ccc(C(=O)O)cc2)cc1)CCl,112%,9.08% (active),88.8%,91.4%,65.2%,74%,96.4%,95%,85.6%,90.7%,72.4%,84.9%,91.1%,96.7%,84.5%,96.2%,100%,84.2%,5.63% (active),104%
CCC(C)C1NC(=O)C(CC(C)C)NC(=O)C(C)NC(=O)C(C(C)C)NC(=O)C(CCCCN)NC(=O)C(CC(C)C)NC(=O)C(C(C)C)NC(=O)[C@H](C)NC(=O)C(C(C)CC)NC(=O)C(CCCN=C(N)N)NC(=O)C(CCCCN)NC(=O)C(CCCN=C(N)N)NC(=O)C(CCCCN)NC(=O)C([C@H](C)CC)NC(=O)C(CCCCN)NC1=O (stereo not given in full),23.8%,8.83% (active),15.2%,-0.693% (active),33%,20.3%,21.4%,67.2%,1.31% (active),17.7%,26.7%,3.41% (active),28.8%,17.4%,3.51% (active),-4.78% (active),1.67% (active),21.3%,35.4%,41.3%
Cc1ccc(NCc2cn(-c3ccc(C(=O)O)cc3)nc2-c2ccc(C(=O)O)cc2)cc1,100%,102%,93.1%,108%,121%,92.8%,103%,101%,97.6%,99.3%,110%,97.4%,96.7%,104%,97.1%,106%,108%,103%,94.6%,112%
Nc1cc2c(cc1Br)[nH]c(=O)c1ccccc12,27.8%,40.7%,26.3%,32%,22%,51.3%,74.8%,110%,45.8%,22%,58.3%,22.4%,94.3%,58.6%,40.3%,42.9%,0.102% (active),73.4%,25.1%,78.4%
CCCCCCCCCCCCCCCCNC(=O)Nc1ccc(C)c(NC(=O)NCCCCCCCCCCCCCCCC)c1,112%,105%,89.8%,89.9%,108%,114%,114%,110%,105%,108%,105%,104%,97%,96.9%,100%,84.5%,98.4%,95.5%,109%,112%
